# From PMC5540273 (PLoS ONE, 2017)
# Experiments:
# Details in all cases: concentration: 1 μM, replicates: in singlicate; n = 1
# DRAK1 = test system: T1, DRAK1
# T1 construct: gene STK17A
# DRAK2 = test system: T2, DRAK2
# T2 construct: gene STK17B
# DYRK1A = test system: DYRK1A
# DYRK1B = test system: DYRK1B
# DYRK2 = test system: DYRK2
# EGFR = test system: EGFR
# EIF2AK1 = test system: EIF2AK1
# EPHA1 = test system: EPHA1
# EPHA2 = test system: EPHA2
# EPHA3 = test system: EPHA3
# EPHA4 = test system: EPHA4
# EPHA5 = test system: EPHA5
# EPHA6 = test system: EPHA6
# EPHA7 = test system: EPHA7
# EPHA8 = test system: EPHA8
# EPHB1 = test system: EPHB1
# EPHB2 = test system: EPHB2
# EPHB3 = test system: EPHB3
# EPHB4 = test system: EPHB4
# EPHB6 = test system: EPHB6
# 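Also: KINOMEscan kinase panel screen.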
SMILES,%Inh (DRAK1) [%],%Inh (DRAK2) [%],%Inh (DYRK1A) [%],%Inh (DYRK1B) [%],%Inh (DYRK2) [%],%Inh (EGFR) [%],%Inh (EIF2AK1) [%],%Inh (EPHA1) [%],%Inh (EPHA2) [%],%Inh (EPHA3) [%],%Inh (EPHA4) [%],%Inh (EPHA5) [%],%Inh (EPHA6) [%],%Inh (EPHA7) [%],%Inh (EPHA8) [%],%Inh (EPHB1) [%],%Inh (EPHB2) [%],%Inh (EPHB3) [%],%Inh (EPHB4) [%],%Inh (EPHB6) [%]
Cc1cccc(-c2nc(Nc3ccncc3)c3ccccc3n2)n1 [GW855857],2,7,0,27,0,6,0,23,18,0,18,0,0,0,7,3,16,11,26,0
Cc1cc(-c2ccc3c(c2)CC[C@@H](N[C@@H](C)c2ccccc2)C3)cnc1N.Cl [GW412617],0,11,19,17,0,31,0,14,14,0,13,1,10,0,8,9,0,9,11,48
COc1cc2ncnc(Nc3ccc4nc(-c5ccccc5)[nH]c4c3)c2cc1OC.Cl [GW282450],0,0,13,0,19,59,6,10,0,31,0,0,0,0,0,38,1,3,22,18
Cc1cccc(-c2cc(Nc3ccncc3)c3ccccc3n2)n1 [GSK223675],0,0,8,0,18,17,0,4,0,0,0,0,0,0,0,4,0,0,0,25
Cc1c(O)cccc1Nc1ccnc2ccc(C(F)(F)F)cc12.Cl [GW466413],14,0,29,0,0,28,0,77,11,3,0,0,14,0,8,9,0,54,20,0
CC(C)(C)c1ccc(C(=O)Nc2cn3cc(-c4cccnc4)ccc3n2)cc1,10,5,42,65,51,17,3,12,12,9,25,13,29,4,8,19,4,26,16,28
O=C1NC(=O)C(N2CCc3ccccc32)=C1c1ccccc1Cl [SB-373598],0,0,18,0,6,25,0,10,27,12,24,0,18,18,36,9,0,14,20,31
CCn1c(-c2cccnc2O)nc2cnccc21 [SB-736715],0,0,0,54,0,7,0,0,0,0,0,0,0,0,0,0,6,0,0,0
COc1ccc(C2=C(Nc3cccc(C(=O)O)c3)C(=O)NC2=O)cc1 [SB-390765],19,7,9,0,20,0,11,7,9,11,21,7,16,0,10,5,9,20,9,19
Cl.O=C(Nc1cccc(-c2nn3ncccc3c2-c2ccnc(Nc3cccnc3)n2)c1)c1c(F)cccc1F [GSK312879],1,0,22,18,6,98.9,17,4,0,2,1,0,1,7,27,13,0,0,12,10
